High-throughput results deposited in PubChem BioAssay by several laboratories.
Myeloid diff 2 – induction of myeloid progenitor differentiation, primary screen, cell-based, flow cytometry, MLPCN library | ER-HoxA9 myeloid progenitors, lysozyme-GFP differentiation | calls only at 10 µM | 360,000 compounds, 1% hits;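 active means normalized GFP-positive differentiation at or above the plate's own cutoff, the solvent-only control mean plus 3 SD; inconclusive means no clear call, values can overlap the other calls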;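 further: cells exposed to compound for four days before flow analysis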
NPR2 activator – human GC-B receptor activators, primary screen, HEK293 GC-B cells, cGMP TR-FRET, EC30 CNP; Atrial natriuretic peptide receptor 2 (Homo sapiens), P20594; 0% at EC30 CNP, 100% saturating CNP; activation, % at 10 µM; 370,000 compounds, 0.11% hits;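 active means activation at 10 µM reaching about 35% in either raw or pattern-adjusted values, limit read from the data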
GC-A act – GC-A stimulated cGMP production enhancers – HEK293 GC-A cells, cGMP TR-FRET, EC30 ANP, primary screen; Atrial natriuretic peptide receptor 1 (Homo sapiens), P16066; activation, % at 10 µM; 370,000 compounds, 0.14% hits; 0% at EC30 ANP, 100% saturating ANP; in the data active means activation above about 40%
Exocytosis inh – LAMP-1 surface exposure blockers, TALL-104 cells – cell-based, flow cytometry, MLPCN library, primary screen; TALL-104 LAMP-1 surface exposure; cells stimulated with thapsigargin and PMA; inhibition, % at 10 µM; 360,000 compounds, 0.66% hits;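 active means inhibition above about 55%, limit read from the data; inconclusive means no clear call, values can overlap the other calls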
Hits are given with their value; - = inactive; ? = inconclusive; . = no result given; + = active, no number. Compounds with a hit are over-represented: about 1.8% of the library has one in this group of screens.

SMILES	Myeloid diff 2	NPR2 activator	GC-A act	Exocytosis inh
O=C(OC12CCCN(C1)/C(=C/c1ccncc1)C2)c1ccc(Cl)cc1 (centres undefined)	.	-	-	.
Cc1cccc(NC(=O)C(C)SCc2nc3sc4c(c3c(=O)[nH]2)CCCC4)n1 (centres undefined)	+	-	-	-
O=c1c[n+]([O-])c2ccccc2n1OCc1ccccn1	+	-	-	-
O=C(COCc1ccccc1)N1CC[C@H]2[C@H](CCCN2Cc2cc(F)cc(F)c2)C1	.	-	-	.
COc1ccc(-c2cc(NC=O)c3ncc(-c4cccc(C(=O)NCCN(C)C)c4)n3c2)c(OC)c1	+	-	-	-
COc1ccccc1NC(=O)CON=C(N)CC(=O)NC1CCCCC1	+	-	-	-
CC1CCCCN1S(=O)(=O)c1ccc(C(=O)Nc2nnc(-c3ccncc3)o2)cc1 (centres undefined)	-	-	-	-
CC(=O)Nc1ccc(N/C=C(\C=O)c2nc3ccccc3o2)cc1	-	-	-	-
C=CCC[C@H](Cc1ccc(F)cc1)C(=O)OC[C@H](Cc1c[nH]c2ccccc12)NC(=O)[C@H](CC=C)CC(=O)N(CCO)Cc1ccccc1	-	-	-	59
O=c1c[n+]([O-])c2ccccc2n1OCc1c(F)cccc1F	+	-	-	-
C[C@]12CC[C@@H]3c4ccc(OC(=O)c5ccccc5)cc4CC[C@H]3[C@@H]1CC[C@@H]2O	-	-	-	60
O=C1CC(C(=O)Nc2ccccc2)C2(CCCC2)O1 (centres undefined)	+	-	-	-
NNC(=O)c1oc2nc(-c3cccs3)cc(-c3ccco3)c2c1N	+	-	-	-
C[C@@H](c1ccccc1)N1C[C@H](COCc2ccccc2)Oc2cc(N3CC[C@@H](N(C)C)C3)ccc2S1(=O)=O	-	-	-	-
CCCCN1C(=O)Cc2c1nc(N)c1c(N)nc(N(CCC)CCC)c(C#N)c21	+	-	-	72
C[C@H](CO)N1C[C@H](C)[C@@H](CN(C)CC2CC2)OCc2cnnn2CCCC1=O	+	-	-	-
COC(=O)c1cc2ccsc2n1CC(=O)N1CCCc2ccccc21	-	-	-	-
CCCn1c(NC(=O)c2ccccc2)nc(Cc2ccccc2)c1-c1ccc(OC)cc1	.	-	-	.
CCOc1ccc(OCC(O)CNC2CCN(Cc3ccccc3)CC2)cc1 (centres undefined)	-	-	-	-
O=[N+]([O-])c1ccc2nc(COCc3nc4ccccc4[nH]3)[nH]c2c1	.	-	-	.
NNC(=O)c1cccc(COc2ccc(Br)cc2)c1	+	-	-	-
CCN=c1scc(-c2ccccc2)n1/N=C/c1ccccn1	+	.	.	-
O=C(Nc1ccc(N2CCCC2)cc1)c1cc(Cl)ccc1Cl	+	-	-	-
CCOC(=O)c1nnn2c1nc(Nc1cccc(C(F)(F)F)c1)c1ccccc12	-	-	-	-
COc1ccc(C(C)=O)cc1Cn1c(C)c(C(=O)NCc2ccc(C(C)C)cc2)sc1=O	+	-	-	-
SMILES	Myeloid diff 2	NPR2 activator	GC-A act	Exocytosis inh
CN(c1ccccc1)S(=O)(=O)c1ccc(C(=O)NCc2ccc(F)cc2)cc1	-	-	-	-
Nc1[nH]c(C(=O)c2ccccc2)c(-c2ccc(Br)cc2)c1C(=O)c1ccccc1	.	-	-	.
COc1ccc(NS(=O)(=O)c2cc([N+](=O)[O-])ccc2N/N=C\c2c(C)[nH]c3ccccc23)cc1	+	-	-	-
CC(C)N1CCc2c(sc(NC(=S)NC(=O)c3ccccc3)c2C#N)C1	+	-	-	-
COc1ccccc1/C=C/C=N/Nc1cccc(C(=O)O)c1	-	-	54	-
C#CCNc1c2c(nc3nnnn13)CCCC2	-	-	-	-
c1ccc(-c2ccc(OCCCn3cncn3)cc2)cc1	-	-	-	-
Cc1cccc(NC(=O)C2CC(=O)OC23CCCCC3)c1 (centres undefined)	-	-	-	-
COc1cccc(C(=O)NN=C2CCCC2)c1	?	-	-	-
CN(C)CCNc1ncnc2c1ncn2[C@H]1CN(Cc2cccs2)C[C@@H](CO)O1	-	-	-	-
CNC(=O)c1ccc(NC(=O)CC23CC4CC(CC(C4)C2)C3)cc1	-	-	-	-
COC(=O)[C@@H](CC(C)C)CP(=O)(OC)[C@@H](C)NC(=O)OCc1ccccc1 (some centres undefined)	.	-	-	.
C[C@@H]1CN([C@@H](C)CO)C(=O)CCCn2cc(nn2)CO[C@H]1CN(C)S(=O)(=O)c1ccc(Oc2ccccc2)nc1	-	-	-	-
Cc1ccc(NS(=O)(=O)c2ccc(-n3cccn3)cc2)c(Cl)c1	-	-	-	-
C[C@H]1CN([C@@H](C)CO)C(=O)CCCn2cc(nn2)CO[C@@H]1CN(C)S(=O)(=O)c1ccc(Oc2ccccc2)nc1	+	-	-	-
CCOC(=O)c1cc([N+](=O)[O-])sc1NC(=O)c1ccc(S(=O)(=O)N2CC3(C)CC2CC(C)(C)C3)cc1 (centres undefined)	+	-	-	-
CN1CCN(c2ccc3c(c2)Oc2ccccc2CN(Cc2cn(Cc4ccccc4C(F)(F)F)nn2)S3(=O)=O)CC1	.	-	-	.
O=C(COC(=O)C1(c2ccccc2F)CCCC1)N1CCNC1=O	-	-	-	-
C=CCn1c(-c2ccccn2)n[nH]c1=S	-	-	-	-
Cc1nn(C(=O)c2cccnc2)c(C)c1Sc1ccc(Br)cc1	-	.	.	59
CC(=O)NCCNc1nc2c(-c3cccc(C(F)(F)F)c3)nnn2c2ccccc12	-	-	-	-
CC(=O)c1c(C)[nH]c(C(=O)OCC(=O)Nc2cc(C(F)(F)F)ccc2N2CCOCC2)c1C	+	-	-	-
CCOC(=O)N1CCC(N2CCN(S(=O)(=O)c3ccc(C)cc3)CC2)CC1	-	-	-	-
Cc1ccc(Nc2c(-c3cccnc3)nc3ccc(Br)cn23)cc1	-	44	45	-
CC(C)Cc1ccc(-c2ccc3nccn3c2)cc1	-	-	-	-
Cc1cccc(CN2C(=O)/C(=C\c3ccc(C(=O)NCCCN4CCN(C)CC4)cc3)Oc3ccccc32)c1	-	-	-	-
COc1ccc(CNCCC(c2ccc(OC(C)C)cc2)C(C)C)cc1OC (centres undefined)	-	-	-	-
